Measurements as given in the supplement of paper PMC10849652.
Targets with a hit are over-represented here; the source holds about 7,900 in all. About 0.6% of all pairs of compound and target were hits. A number with no mark means an inactive call.

Columns and labels:
Experiment in all cases: log2 fold change, soluble protein after heating vs DMSO (PISA); higher = thermal stabilisation; K562 cells, 10 uM, 30 min; active = over 0.2 and 3.5 SD of the protein, either way, in both replicates (recomputed)
filanesib = compound: CON(C)C(=O)N1N=C(c2cc(F)ccc2F)S[C@@]1(CCCN)c1ccccc1 [filanesib]
Method in brief: (§1)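 Values are thermal stability changes relative to control samples and are taken from duplicates. They are stated as log2 fold changes. Before quantification by TMTpro 16plex LC-MS/MS with equalised channel sums, K562 cells at 2×10^6 cells/mL were treated with 10 μM compound for 30 min, heated in aliquots for 3 min across 48°C-58°C, pooled, extracted in PBS with 0.5% NP-40 at 4°C, and centrifuged at 21,000xg for 90 min to give the soluble supernatant.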

zotarolimus = compound: CO[C@H]1C[C@@H]2CC[C@@H](C)[C@@](O)(O2)C(=O)C(=O)N2CCCC[C@H]2C(=O)O[C@H]([C@H](C)C[C@@H]2CC[C@H](n3cnnn3)[C@H](OC)C2)CC(=O)[C@H](C)/C=C(\C)[C@@H](O)[C@@H](OC)C(=O)[C@H](C)C[C@H](C)/C=C/C=C/C=C/1C [zotarolimus]
Method in brief: as §1

idasanutlin = compound: COc1cc(C(=O)O)ccc1NC(=O)[C@@H]1N[C@@H](CC(C)(C)C)[C@](C#N)(c2ccc(Cl)cc2F)[C@H]1c1cccc(Cl)c1F [idasanutlin]
Method in brief: as §1

alisertib = compound: COc1cc(Nc2ncc3c(n2)-c2ccc(Cl)cc2C(c2c(F)cccc2OC)=NC3)ccc1C(=O)O [alisertib]
Method in brief: as §1

[1] = compound: COc1cc2nc(-c3cc(F)ccc3O)nc(N[C@@H]3CNC[C@H]3C(C)(C)O)c2cc1OC
Method in brief: as §1

gefitinib = compound: COc1cc2ncnc(Nc3ccc(F)c(Cl)c3)c2cc1OCCCN1CCOCC1 [gefitinib]
Method in brief: as §1

[2] = compound: COc1cccc2cc(-c3nc([C@H]4CC[C@H](C(=O)O)CC4)n4ncnc(N)c34)[nH]c12
Method in brief: as §1

lapatinib = compound: CS(=O)(=O)CCNCc1ccc(-c2ccc3ncnc(Nc4ccc(OCc5cccc(F)c5)c(Cl)c4)c3c2)o1 [lapatinib]
Method in brief: as §1

pictilisib = compound: CS(=O)(=O)N1CCN(Cc2cc3nc(-c4cccc5[nH]ncc45)nc(N4CCOCC4)c3s2)CC1 [pictilisib]
Method in brief: as §1

[3] = compound: CS(=O)(=O)c1ccc(-c2cnc(N)c(C(=O)Nc3ccccc3)n2)cc1
Method in brief: as §1

[4] = compound: C[C@@H]1COCCN1C2=NC(=NC(=C2)C3(CC3)S(=O)(=O)C)C4=C5C=CNC5=CC=C4
Method in brief: as §1

[5] = compound: C[C@H](C1=CC=C(C=C1)C(=O)NC2=C3C=CNC3=NC=C2)N
Method in brief: as §1

duvelisib = compound: C[C@H](Nc1ncnc2nc[nH]c12)c1cc2cccc(Cl)c2c(=O)n1-c1ccccc1 [duvelisib]
Method in brief: as §1

gandotinib = compound: Cc1cc(Nc2cc(CN3CCOCC3)c3nc(C)c(Cc4ccc(Cl)cc4F)n3n2)n[nH]1 [gandotinib]
Method in brief: as §1

tozasertib = compound: Cc1cc(Nc2cc(N3CCN(C)CC3)nc(Sc3ccc(NC(=O)C4CC4)cc3)n2)n[nH]1 [tozasertib]
Method in brief: as §1

[6] = compound: Cc1cc(SCc2sc(-c3ccc(C(F)(F)F)cc3)nc2C)ccc1OCC(=O)O
Method in brief: as §1

ispinesib = compound: Cc1ccc(C(=O)N(CCCN)[C@@H](c2nc3cc(Cl)ccc3c(=O)n2Cc2ccccc2)C(C)C)cc1 [ispinesib]
Method in brief: as §1

[7] = compound: COC1=CC=C(C=C1)CN2C=CC3=C2C=C(C=C3)C(=O)NO
Method in brief: as §1

crizotinib = compound: C[C@@H](Oc1cc(-c2cnn(C3CCNCC3)c2)cnc1N)c1c(Cl)ccc(F)c1Cl [crizotinib]
Method in brief: as §1

doramapimod = compound: Cc1ccc(-n2nc(C(C)(C)C)cc2NC(=O)Nc2ccc(OCCN3CCOCC3)c3ccccc23)cc1 [doramapimod]
Method in brief: as §1

Chain of UniProt O76062 (O76062 whole entry, looked up): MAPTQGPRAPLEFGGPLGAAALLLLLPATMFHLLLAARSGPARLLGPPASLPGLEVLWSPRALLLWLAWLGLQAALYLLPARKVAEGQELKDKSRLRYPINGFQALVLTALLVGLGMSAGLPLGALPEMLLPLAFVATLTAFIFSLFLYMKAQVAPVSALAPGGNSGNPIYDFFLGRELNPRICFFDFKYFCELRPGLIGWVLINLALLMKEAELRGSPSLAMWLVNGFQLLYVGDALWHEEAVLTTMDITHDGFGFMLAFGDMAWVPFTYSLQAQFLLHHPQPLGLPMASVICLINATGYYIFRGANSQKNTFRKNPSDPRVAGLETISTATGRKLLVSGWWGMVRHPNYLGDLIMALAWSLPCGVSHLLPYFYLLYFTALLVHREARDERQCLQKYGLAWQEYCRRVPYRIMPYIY
Chain of UniProt Q9NXE4 (Q9NXE4 whole entry, looked up): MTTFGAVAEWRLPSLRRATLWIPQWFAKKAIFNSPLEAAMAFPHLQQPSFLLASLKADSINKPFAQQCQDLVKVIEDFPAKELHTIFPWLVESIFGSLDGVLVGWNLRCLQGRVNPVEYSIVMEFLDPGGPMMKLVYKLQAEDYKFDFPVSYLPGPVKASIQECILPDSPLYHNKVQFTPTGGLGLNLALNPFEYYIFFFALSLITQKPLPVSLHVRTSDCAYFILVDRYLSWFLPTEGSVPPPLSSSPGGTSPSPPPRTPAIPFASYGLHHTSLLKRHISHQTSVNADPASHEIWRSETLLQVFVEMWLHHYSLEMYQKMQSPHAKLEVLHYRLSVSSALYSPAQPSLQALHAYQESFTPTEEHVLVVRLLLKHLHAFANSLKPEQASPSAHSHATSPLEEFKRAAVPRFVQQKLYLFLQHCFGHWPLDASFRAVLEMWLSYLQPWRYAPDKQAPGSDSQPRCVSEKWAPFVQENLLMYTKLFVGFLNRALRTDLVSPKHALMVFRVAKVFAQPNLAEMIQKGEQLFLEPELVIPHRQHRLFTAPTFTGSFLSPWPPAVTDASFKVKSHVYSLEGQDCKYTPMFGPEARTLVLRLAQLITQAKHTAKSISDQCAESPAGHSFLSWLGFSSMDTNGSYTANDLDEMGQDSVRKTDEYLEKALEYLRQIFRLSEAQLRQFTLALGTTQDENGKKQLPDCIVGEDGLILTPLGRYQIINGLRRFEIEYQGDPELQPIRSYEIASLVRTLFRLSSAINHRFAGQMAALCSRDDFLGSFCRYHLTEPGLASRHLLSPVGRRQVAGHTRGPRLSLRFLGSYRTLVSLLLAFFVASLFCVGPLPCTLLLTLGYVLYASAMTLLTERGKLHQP
Chain of UniProt Q8N5G0 (Q8N5G0 whole entry, looked up): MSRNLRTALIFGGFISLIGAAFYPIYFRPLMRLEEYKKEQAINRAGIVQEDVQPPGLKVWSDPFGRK
Chain of UniProt O60749 (O60749 whole entry, looked up): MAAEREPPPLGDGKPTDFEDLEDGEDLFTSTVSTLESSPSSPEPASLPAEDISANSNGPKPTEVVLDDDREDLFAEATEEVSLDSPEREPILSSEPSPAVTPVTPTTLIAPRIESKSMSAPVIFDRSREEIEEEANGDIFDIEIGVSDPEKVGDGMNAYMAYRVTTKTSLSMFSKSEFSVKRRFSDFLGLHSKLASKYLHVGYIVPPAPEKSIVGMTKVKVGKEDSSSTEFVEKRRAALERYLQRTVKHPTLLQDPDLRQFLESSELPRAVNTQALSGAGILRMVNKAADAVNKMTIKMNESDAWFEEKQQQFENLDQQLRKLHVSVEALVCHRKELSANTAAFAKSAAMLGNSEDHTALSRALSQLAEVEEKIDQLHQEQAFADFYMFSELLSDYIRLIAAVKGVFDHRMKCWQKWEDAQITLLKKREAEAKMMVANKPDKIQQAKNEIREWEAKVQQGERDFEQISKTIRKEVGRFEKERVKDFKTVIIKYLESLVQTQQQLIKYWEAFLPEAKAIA
Chain of UniProt Q8N9U0 (Q8N9U0 whole entry, looked up): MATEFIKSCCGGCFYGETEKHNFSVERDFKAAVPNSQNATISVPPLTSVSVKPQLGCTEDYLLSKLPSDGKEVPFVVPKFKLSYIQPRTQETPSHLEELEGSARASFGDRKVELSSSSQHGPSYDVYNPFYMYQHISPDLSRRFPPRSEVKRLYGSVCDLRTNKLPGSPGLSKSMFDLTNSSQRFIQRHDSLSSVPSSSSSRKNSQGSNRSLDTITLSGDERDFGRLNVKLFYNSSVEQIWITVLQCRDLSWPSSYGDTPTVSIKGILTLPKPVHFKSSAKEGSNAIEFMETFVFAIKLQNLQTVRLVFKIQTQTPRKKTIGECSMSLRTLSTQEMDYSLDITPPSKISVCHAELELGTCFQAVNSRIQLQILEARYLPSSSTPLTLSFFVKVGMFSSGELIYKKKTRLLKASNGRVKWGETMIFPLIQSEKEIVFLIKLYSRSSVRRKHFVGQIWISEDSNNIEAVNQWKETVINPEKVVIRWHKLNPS
Chain of UniProt Q969S0 (Q969S0 whole entry, looked up): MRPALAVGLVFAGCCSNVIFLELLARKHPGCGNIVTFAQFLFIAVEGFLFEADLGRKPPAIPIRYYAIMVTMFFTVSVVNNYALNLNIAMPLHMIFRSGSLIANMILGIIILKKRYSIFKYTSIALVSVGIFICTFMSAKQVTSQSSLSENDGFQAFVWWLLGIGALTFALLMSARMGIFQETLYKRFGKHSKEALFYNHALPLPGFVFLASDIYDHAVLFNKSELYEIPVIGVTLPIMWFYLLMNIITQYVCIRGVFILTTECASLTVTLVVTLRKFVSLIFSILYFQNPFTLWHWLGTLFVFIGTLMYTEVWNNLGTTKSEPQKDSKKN
Chain of UniProt P36956 (P36956 whole entry, looked up): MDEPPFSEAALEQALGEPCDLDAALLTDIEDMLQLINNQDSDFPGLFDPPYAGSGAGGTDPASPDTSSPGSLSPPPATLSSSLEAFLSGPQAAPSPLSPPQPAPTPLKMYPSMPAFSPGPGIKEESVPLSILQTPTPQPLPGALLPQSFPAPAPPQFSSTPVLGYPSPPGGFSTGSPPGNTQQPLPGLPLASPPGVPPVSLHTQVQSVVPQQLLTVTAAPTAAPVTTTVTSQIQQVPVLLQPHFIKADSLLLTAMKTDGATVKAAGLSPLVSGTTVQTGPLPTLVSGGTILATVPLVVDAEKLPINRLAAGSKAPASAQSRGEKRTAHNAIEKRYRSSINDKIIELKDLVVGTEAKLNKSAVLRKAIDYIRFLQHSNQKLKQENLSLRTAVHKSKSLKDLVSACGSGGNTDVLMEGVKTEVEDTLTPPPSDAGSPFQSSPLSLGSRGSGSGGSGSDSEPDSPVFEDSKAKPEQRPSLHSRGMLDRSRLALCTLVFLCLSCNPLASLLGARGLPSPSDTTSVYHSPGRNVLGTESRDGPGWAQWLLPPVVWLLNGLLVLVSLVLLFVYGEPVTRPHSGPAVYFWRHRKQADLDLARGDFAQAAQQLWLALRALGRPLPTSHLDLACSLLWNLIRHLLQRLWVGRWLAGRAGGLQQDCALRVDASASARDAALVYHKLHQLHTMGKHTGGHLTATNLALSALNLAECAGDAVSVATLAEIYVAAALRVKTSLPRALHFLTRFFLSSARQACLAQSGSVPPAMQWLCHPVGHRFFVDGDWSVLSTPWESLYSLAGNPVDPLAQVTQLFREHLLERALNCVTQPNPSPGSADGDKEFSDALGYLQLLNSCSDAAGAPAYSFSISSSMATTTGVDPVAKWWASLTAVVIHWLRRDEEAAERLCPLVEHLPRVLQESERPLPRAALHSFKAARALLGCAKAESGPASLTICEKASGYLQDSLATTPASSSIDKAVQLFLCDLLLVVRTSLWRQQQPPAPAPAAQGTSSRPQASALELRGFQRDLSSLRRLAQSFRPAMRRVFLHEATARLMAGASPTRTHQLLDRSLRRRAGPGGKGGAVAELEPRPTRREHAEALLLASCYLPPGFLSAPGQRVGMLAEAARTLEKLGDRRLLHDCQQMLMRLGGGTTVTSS
Chain of UniProt O94768 (O94768 whole entry, looked up): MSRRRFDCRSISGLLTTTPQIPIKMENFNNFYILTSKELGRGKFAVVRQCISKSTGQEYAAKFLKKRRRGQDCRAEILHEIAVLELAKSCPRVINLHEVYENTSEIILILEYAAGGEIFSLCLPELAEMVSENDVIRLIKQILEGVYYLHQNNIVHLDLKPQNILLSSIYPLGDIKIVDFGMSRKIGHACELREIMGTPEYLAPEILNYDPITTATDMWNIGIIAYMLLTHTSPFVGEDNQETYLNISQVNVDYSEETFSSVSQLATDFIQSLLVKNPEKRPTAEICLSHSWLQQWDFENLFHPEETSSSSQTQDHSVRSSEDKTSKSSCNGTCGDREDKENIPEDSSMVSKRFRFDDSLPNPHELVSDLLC
Chain of UniProt Q6J4K2 (Q6J4K2 whole entry, looked up): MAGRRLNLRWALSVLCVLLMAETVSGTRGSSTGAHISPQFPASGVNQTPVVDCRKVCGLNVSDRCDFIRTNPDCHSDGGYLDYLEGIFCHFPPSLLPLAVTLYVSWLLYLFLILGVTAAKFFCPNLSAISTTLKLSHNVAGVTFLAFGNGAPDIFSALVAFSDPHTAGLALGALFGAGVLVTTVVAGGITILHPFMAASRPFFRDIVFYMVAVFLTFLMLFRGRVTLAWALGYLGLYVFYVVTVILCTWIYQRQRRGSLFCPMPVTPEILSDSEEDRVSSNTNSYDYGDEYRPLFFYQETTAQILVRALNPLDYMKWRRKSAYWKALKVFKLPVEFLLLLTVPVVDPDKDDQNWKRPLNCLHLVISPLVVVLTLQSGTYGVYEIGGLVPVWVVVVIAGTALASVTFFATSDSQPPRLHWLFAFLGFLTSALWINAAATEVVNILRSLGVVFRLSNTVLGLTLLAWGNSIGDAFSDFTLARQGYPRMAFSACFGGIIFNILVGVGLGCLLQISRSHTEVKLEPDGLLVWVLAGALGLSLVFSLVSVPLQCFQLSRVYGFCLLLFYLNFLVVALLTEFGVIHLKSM

| Target | log2 fold change (filanesib) | log2 fold change (zotarolimus) | log2 fold change (idasanutlin) | log2 fold change (alisertib) | log2 fold change [1] | log2 fold change (gefitinib) | log2 fold change [2] | log2 fold change (lapatinib) | log2 fold change (pictilisib) | log2 fold change [3] | log2 fold change [4] | log2 fold change [5] | log2 fold change (duvelisib) | log2 fold change (gandotinib) | log2 fold change (tozasertib) | log2 fold change [6] | log2 fold change (ispinesib) | log2 fold change [7] | log2 fold change (crizotinib) | log2 fold change (doramapimod) |
| --- | --- | --- | --- | --- | --- | --- | --- | --- | --- | --- | --- | --- | --- | --- | --- | --- | --- | --- | --- | --- |
| SMIM20 isoform 2 (UniProt Q8N5G0) | 0.093 | -0.037 | 0.095 | -0.056 | 0.024 | 0.057 | 0.091 | -0.044 | -0.044 | -0.014 | 0.126 | 0.019 | 0.086 | 0.068 | 0.069 | -0.068 | 0.089 |  |  |  |
| TC2N (UniProt Q8N9U0) |  |  | -0.003 | 0.012 |  | -0.066 | 0.127 |  |  |  |  |  | 0.256 |  | -0.095 | -0.072 | -0.071 |  |  |  |
| SLC9A6 isoform 3 (UniProt Q92581) |  | -0.051 | 0.098 |  | 0.055 |  |  | -0.072 |  |  |  | -0.018 | -0.001 |  | -0.126 | -0.137 |  |  |  |  |
| SLC35B4 (UniProt Q969S0) | -0.119 |  | 0.027 | 0.032 |  | 0.149 | 0.076 |  |  | 0.016 | 0.048 |  |  |  | 0.063 |  |  | -0.076 | 0.256 | 0.038 |
| TCOF1 isoform 3 (UniProt Q13428) | -0.152 |  |  |  |  |  |  |  | 0.188 | -0.103 | 0.542 |  |  | -0.166 | 0.073 |  | -0.185 |  |  |  |
| SLC8B1 (UniProt Q6J4K2) |  | -0.097 | -0.034 |  | 0.132 |  |  | 0.066 | 0.016 |  |  | 0.129 | 0.196 | -0.053 |  | -0.073 | -0.477 (active) | 0.044 | -0.793 (active) | 0.046 |
| SSB (UniProt E7ERC4) |  |  |  | 0.494 |  |  | -0.37 |  | -0.086 |  |  |  | 0.399 | -0.352 |  | 0.337 |  |  |  |  |
| SNRK (UniProt Q9NRH2) | 0.158 |  |  |  | 0.84 (active) |  |  | 0.016 |  | 0.008 |  |  | -0.162 |  |  | -0.067 |  | 0.15 | -0.026 | 0.001 |
| TACC2 (UniProt O95359) | -0.107 | -0.003 | -0.042 | 0.1 | 0.01 | -0.027 | 0.011 | 0.011 | 0.046 | -0.045 |  | -0.013 | 0.058 | -0.154 | 0.056 | -0.005 | 0.145 |  |  |  |
| SREBF1 isoform 4 (UniProt P36956) |  |  |  | -0.014 |  |  | 0.098 |  |  |  | 0.084 |  | -0.083 |  |  | 0.089 |  | -0.089 | 0.106 | 0.098 |
| SYK (UniProt P43405) |  | 0.066 | 0.25 |  | 0.204 |  |  | 0.06 |  |  | -0.093 | 0.053 | 0.13 |  | 0.031 | 0.405 | -0.216 | 0.085 |  | 0.179 |
| SLC35F6 (UniProt Q8N357) | -0.001 | 0.016 | 0.02 | -0.052 | 0.033 | 0 | 0.037 | -0.076 |  | -0.247 | 0.021 | 0.076 | -0.049 |  | 0.034 | -0.219 | -0.083 |  |  |  |
| TK1 (UniProt K7ERV3) | 0.005 | -0.034 | -0.075 | 0.121 | -0.107 | 0.026 | 0 | -0.107 | 0.102 | 0 | 0.021 | 0.182 | 0.046 | -0.029 | 0.012 | -0.041 | 0.005 |  |  |  |
| TCOF1 isoform 6 (UniProt Q13428) | -0.087 | -0.062 |  | -0.263 |  | 0.028 | -0.105 |  |  | -0.07 |  | -0.025 |  |  | -0.008 |  | -0.122 | -0.318 | 0.032 | -0.068 |
| SNX2 isoform 2 (UniProt O60749) | -0.234 | 0.022 | -0.054 |  | 0.462 |  |  | 0.041 |  | 0.135 | 0.071 | 0.108 | 0.015 |  |  | -0.029 |  | 0.258 | -0.145 | 0.17 |
| SMPD4 isoform 2 (UniProt Q9NXE4) |  | 0.043 | -0.16 | -0.117 | -0.308 |  | 0.003 | 0.131 | -0.108 |  |  | -0.061 | 0.069 | -0.263 | -0.163 | 0.09 |  | -0.011 | -0.21 | 0.027 |
| STK17B (UniProt O94768) |  |  |  |  |  |  |  |  |  |  |  |  |  |  |  |  |  | 0.01 | -0.227 | -0.085 |
| SLC39A1 (UniProt Q9NY26) |  | -0.15 |  |  |  |  |  |  | -0.053 |  |  | 0.023 |  | -0.137 |  |  |  |  |  |  |
| SP2 (UniProt Q02086) | 0.012 |  | 0.277 |  |  |  |  |  |  | -0.14 |  |  | -0.08 |  |  | 0.125 |  | -0.319 | 0.083 | -0.06 |
| SPIN4 (UniProt Q56A73) |  |  |  |  |  |  |  |  |  |  |  |  |  |  |  |  |  | -1.43 (active) | 0.108 | -0.213 |
| TAF6L (UniProt Q9Y6J9) | 0.177 | 0.049 | 0.001 | -0.13 | 0.166 | 0.054 | 0.038 | -0.133 | 0.166 | -0.035 |  | 0.058 | 0.246 | -0.08 | 0.115 | -0.121 | -0.045 |  |  |  |
| TM7SF2 (UniProt O76062) | -0.142 | -0.018 |  |  | -0.143 | 0.059 |  | 0 |  | -0.044 |  | 0.028 | -0.075 |  |  | 0.028 | -0.451 |  |  |  |
| TAOK2 (UniProt Q9UL54) |  |  |  | 0.107 | -0.02 | -0.095 | 0.003 | 0.022 | 0.003 |  | -0.108 |  |  | -0.045 | -0.02 |  | 0.035 | 0.189 | 0.157 | -0.036 |
